The full ranking holds about 33,000 sequences; the median of “E-score (-0.5 to 0.5)” is about -0.012, and the highest 2% start at about 0.27. For the sample, the highest values were picked, then their nearest neighbours and some sequences at random.

Experimental findings from the supplement of paper PMC3334620 are described below.

This experiment has as its target T1, Vhr1 (UniProt P40522).
T1 sequence: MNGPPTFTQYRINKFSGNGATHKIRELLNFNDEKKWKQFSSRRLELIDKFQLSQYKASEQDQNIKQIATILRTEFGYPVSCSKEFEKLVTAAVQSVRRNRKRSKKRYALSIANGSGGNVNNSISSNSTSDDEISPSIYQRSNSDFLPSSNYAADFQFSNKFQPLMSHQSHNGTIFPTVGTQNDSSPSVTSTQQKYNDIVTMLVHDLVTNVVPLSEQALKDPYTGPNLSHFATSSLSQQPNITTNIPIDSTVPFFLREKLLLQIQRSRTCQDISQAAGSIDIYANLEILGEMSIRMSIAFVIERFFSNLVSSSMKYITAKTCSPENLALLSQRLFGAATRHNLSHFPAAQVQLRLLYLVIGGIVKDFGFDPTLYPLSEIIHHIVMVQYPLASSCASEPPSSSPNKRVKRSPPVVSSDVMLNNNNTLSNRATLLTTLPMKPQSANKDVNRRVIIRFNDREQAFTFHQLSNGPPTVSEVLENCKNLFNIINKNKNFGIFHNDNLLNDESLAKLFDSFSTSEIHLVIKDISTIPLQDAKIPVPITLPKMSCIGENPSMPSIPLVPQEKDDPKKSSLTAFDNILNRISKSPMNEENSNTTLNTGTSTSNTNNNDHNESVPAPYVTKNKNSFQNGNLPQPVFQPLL
The experiment in a line: PBM E-score (8-mer binding enrichment) (E-score (-0.5 to 0.5)); higher = stronger / more preferred TF binding. The settings on record: protein concentration: 200 nM; construct: GST-full length. The method in brief: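 For each ungapped eight-base word taken together with its reverse complement, the Universal PBM Analysis Suite assigned an E-score. Binding data came from GST-tagged yeast transcription factors, applied at about 100-200 nM, on universal all-10-mer Agilent arrays made double-stranded by primer extension. Fluorescent anti-GST marked bound protein, and scans were normalised with masliner.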
Take AATGATAA: the “PBM E-score” value turned out to be 0.106.

Consider CAGACTAC, for which the “PBM E-score” value is 0.136. For the sequence CTCTTCAG, the “PBM E-score” value was -0.0887.

Turning to AAAAAAGC, the “PBM E-score” value came to -0.19. With CTTGACTC, the “PBM E-score” value worked out at 0.262. Then ATCCAATA, with 0.135; and GACATCAC, with 0.0237. Consider GAGTAACC, for which the “PBM E-score” value is 0.106. Then GGCCATAC, with 0.0276; and CTTGCTGC, with -0.113.

With CCGGTAGC, the “PBM E-score” value was -0.00183. Then ACACAGAC, with 0.25. As for ACGCTAGC, the “PBM E-score” value came to -0.322. As to AATGATTA, the “PBM E-score” value amounted to 0.304.

As for AGGTATGA, the “PBM E-score” value is 0.163. The same measure for GCCGCCAC: -0.0771; for CCGATTTC: -0.129; for AGGATTCC: 0.0112. The same measure for CTCAGACC: -0.00267; for AATCATGA: 0.331; for AACTCGCA: -0.0141. Then CAGAGTCA, with 0.344; and GAATTTCC, with -0.0327; and AGTAGTCA, with 0.401. In the case of TGATGGAA, the “PBM E-score” value is 0.0625. The same measure for ACACTCCC: 0.0331; for ATGATTCC: 0.445.

For GTCACAAA, the “PBM E-score” value is -0.0213. Then ACTAGTCC, with 0.133; and CCGTCATA, with 0.139. As to ACTTCTGG, the “PBM E-score” value was -0.04. Take CGTCGACC: the “PBM E-score” value is -0.00578.

For the sequence AGAGCGCT, the “PBM E-score” value stood at -0.249.

As to AACGAAGG, the “PBM E-score” value came out at -0.252.

Regarding ATAGTCAA, the “PBM E-score” value was found to be 0.165. On to AGCATCAG, for which the “PBM E-score” value is 0.0568. For the sequence AGCAAATA, the “PBM E-score” value was found to be -0.0751. The same measure for CCATGAGA: 0.191; for AGAAGATG: -0.183. For ATGATTTA, the “PBM E-score” value amounted to 0.295. The same measure for GCGACTCA: 0.477; for ATAGTCTG: -0.0734; for GCCCGCCA: 0.13. Regarding CTGGCTGA, the “PBM E-score” value is 0.143.

For CATTAGCA, the “PBM E-score” value is -0.152. On to CACACAGC, for which the “PBM E-score” value was determined as 0.307. Consider AGTCACGG, for which the “PBM E-score” value amounted to 0.417. The same measure for AAGAGTCA: 0.422; for ACATGACA: 0.206; for ATGTCATC: 0.0412. Then AACAGACC, with 0.0701. The same measure for ACTTCTTC: -0.00857; for CAGAAATG: -0.168. Take CTGACCCA: the “PBM E-score” value came out at 0.0712. As to ATCATGAG, the “PBM E-score” value is 0.235. Then AATGCTAT, with -0.0368; and ATGACCCA, with 0.362. With GTCCTTAA, the “PBM E-score” value is -0.00154. As for GTGCTTAA, the “PBM E-score” value stood at -0.136.

GCTAAACA: the “PBM E-score” value was -0.0852.

On to AAAGGCGC, for which the “PBM E-score” value amounted to -0.0831.

For ACTCACGG, the “PBM E-score” value turned out to be 0.352. Then ACCTCGAC, with -0.00505; and GAGTCGCA, with 0.391. Turning to ATCACTGC, the “PBM E-score” value came out at 0.289. CGGTCGAC: the “PBM E-score” value was 0.0782. AGTCTTGC: the “PBM E-score” value is 0.0289. As for CCCCACTC, the “PBM E-score” value is 0.128. Then CCGCATGA, with 0.146; and GGGAACCA, with 0.176. The same measure for ATGACTCG: 0.457. ACATAGAC: the “PBM E-score” value is 0.0646.

Take CCAATACG: the “PBM E-score” value was -0.209. In the case of GCGTGTGA, the “PBM E-score” value came out at 0.104. Regarding CCTCTGCC, the “PBM E-score” value was -0.286.

Turning to ACACACAT, the “PBM E-score” value was 0.275. The same measure for AACTGGGC: -0.165; for CCACTCAC: 0.177; for AGACCTCT: -0.143. On to CGTGATTA, for which the “PBM E-score” value turned out to be 0.236.

As to CCTAGTCA, the “PBM E-score” value was found to be 0.309. Take AACCAGAC: the “PBM E-score” value was determined as -0.00075. On to AATCATGT, for which the “PBM E-score” value worked out at 0.389. Turning to ACCACCCG, the “PBM E-score” value was -0.0147. Then GACACACC, with 0.28; and TATCAACA, with 0.172; and ATGTCTCA, with 0.297. Then CGAACTAG, with -0.0301.
